Reference: PubChem BioAssay
The source made the active and inactive calls.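 Rule for the calls: active = compounds killing one labelled cell type while sparing the other, by normalised counts and ratio limits, not self-fluorescent; inactive = the rest.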

Test: differential killing of epithelial or mesenchymal cells, primary screen, imaging, PC-3E GFP, TEM4-18 mCherry, co-culture (AID 1345086);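 note: cells exposed to compound for 72 h before imaging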;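 for red/green cell ratio (normalised): normalised mesenchymal count divided by normalised epithelial count so high means epithelial killing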
Details: imaging cell counts, at 1 µM, actives lie on both sides, counts scaled to control wells, 1 = unselective

Row | Compound | red/green cell ratio (normalised)
1 | O=c1c(O)c(-c2ccc(O)c(O)c2)oc2c(O[C@@H]3O[C@H](CO)[C@H](O)[C@@H](O)[C@H]3O)c(O)cc(O)c12 | 0.95 (inactive)
2 | CC[C@H](CCC(C)[C@H]1CCC2C3CCC4C[C@@H](O)CC[C@]4(C)C3CC[C@@]21C)C(C)C (some centres not stated) | 1.11 (inactive)
3 | CC(=O)OCC1=C[C@]2(O)CC3=C(CC24O[C@@H]4C1=O)[C@@]1(C)CCCC(C)(C)[C@@H]1CC3 (some centres not stated) | 1.02 (inactive)
4 | CC[C@H](C)/C=C/C1=CC2=C(Cl)C(=O)[C@@]3(C)OC(=O)C(C(=O)[C@@H](C)[C@@H](C)O)=C3C2=CO1 | 0.99 (inactive)
5 | C[C@@H]1C[C@@H](O)[C@@H](O)CO1 | 1.05 (inactive)
6 | CC1OC(O[C@H]2/C=C/C=C/C=C/C=C/C=C/C=C/C=C/[C@H](C)[C@@H](O)[C@@H](C)[C@H](C)OC(=O)CC(O)CC(O)CCC(O)C(O)CC(O)C[C@]3(O)C[C@H](O)C(C(=O)O)C(C2)O3)C(O)[C@@H](N)C1O (some centres not stated) | 1 (inactive)
7 | C/C=C/[C@@H]1C=C[C@@H]2C[C@H](C)CC[C@H]2[C@]1(C)/C(O)=C1\C(=O)[C@H](CO)N(C)C1=O | 1.03 (inactive)
8 | O=C1Cc2cc(O)ccc2O1 | 1.26 (inactive)
9 | CC(C)(O)[C@@H]1CC[C@](C)([C@H]2[C@@H](O)C[C@@]3(C)C4C[C@H](O[C@@H]5O[C@H](CO)[C@@H](O)[C@H](O)[C@H]5O)C5C(C)(C)[C@@H](O[C@@H]6OC[C@@H](O)[C@H](O)[C@H]6O)CC[C@@]56C[C@@]46CC[C@]23C)O1 (some centres not stated) | 0.94 (inactive)
10 | COC(=O)C1O[C@H](OC)[C@@H](OCc2ccccc2)[C@@H](OCc2ccccc2)C1O (some centres not stated) | 1 (inactive)
11 | Cc1ccc(S(=O)(=O)O[C@@H]2CCOC2=O)cc1 | 0.71 (inactive)
12 | CC(=O)OC1(C)CC[C@@]23CC1C(C)(C)[C@@H]2CC[C@H]3C (some centres not stated) | 0.99 (inactive)
13 | CC1(C)C2CC(=O)[C@@]3(C)C4=CC(=O)O[C@@H](C(=O)O)[C@]4(C)CCC3[C@@]2(C)[C@@H](O)C[C@H]1O (some centres not stated) | 0.95 (inactive)
14 | OCc1cc(Br)ccc1Cl | 1.07 (inactive)
15 | CC1CCC2(OC1)OC1CC3C4CCC5C[C@@H](O)CCC5(C)C4=CCC3(C)C1[C@@H]2C (some centres not stated) | 0.87 (inactive)
16 | CC(=O)OC[C@@]1(O)C[C@@]23CCC4c5ccoc5CC[C@]4(C)C2CC[C@@H]1C3 (some centres not stated) | 0.98 (inactive)
17 | COC1O[C@@H]2O[C@]3(C)CC[C@H]4[C@H](C)CC[C@@H]([C@H]1C)[C@@]24OO3 (some centres not stated) | 0.81 (inactive)
18 | COC(=O)C[C@H]1C(C)(C)C(=O)[C@@H]2CC3=C(CC[C@]4(C)C3=CC(=O)O[C@H]4c3ccoc3)C1(C)C2=O | 1.11 (inactive)
19 | CN(C)c1cccc2c(S(N)(=O)=O)cccc12 | 1.01 (inactive)
20 | C[C@H]1[C@H](OC(=O)CCC(=O)O)O[C@@H]2O[C@]3(C)CC[C@H]4[C@H](C)CC[C@@H]1[C@@]24OO3 | 0.81 (inactive)
21 | C/C=C\C(=O)O[C@@H]1[C@H](O)[C@@H](O)CO[C@@H]1C | 1.01 (inactive)
22 | COC(=O)C[C@@H]1C2(C)C(=O)[C@@H](CC3=C4CC(O)O[C@@H](c5ccoc5)[C@]4(C)CCC32)[C@H](O)C1(C)C (some centres not stated) | 1.16 (inactive)
23 | CC(C)[C@@H]1CCC(CO)=C[C@@H]1/C=C(\CO)C(=O)O | 0.88 (inactive)
24 | NCC1O[C@@H](OC2C(N)C[C@@H](N)C(O)[C@H]2OC2OC(CO)C(OC3OC(CN)[C@@H](O)C(O)[C@H]3N)C2O)C(N)[C@@H](O)C1O (some centres not stated) | 1.11 (inactive)
25 | C[C@@H]1CC[C@@]23CCC4(C)[C@@](C=CC5[C@@]6(C)CCC(=O)C(C)(C)C6CC[C@]54C)(OC2=O)C3[C@H]1C (some centres not stated) | 1.03 (inactive)
26 | CC(=O)O[C@H]1CC2CCC3C(CC[C@@]4(C)C3C[C@H]([N+]3(C)CCCCC3)[C@@H]4OC(C)=O)[C@@]2(C)C[C@@H]1N1CCCCC1 (some centres not stated) | 0.86 (inactive)
27 | CC(C)CC1OC23SCC(c4ccccc4)N2C(=O)C1C(C)(C)S3 (configuration not stated) | 0.9 (inactive)

Same assay, conditions: imaging cell counts, measured here: epithelial PC-3E GFP cell survival, at 1 µM

Row | Compound | normalised cell number
28 | Cc1cc(O)c2c(c1)Cc1cccc(O)c1C2=O | 1.28
29 | C#C[C@]1(O)CC[C@@H]2C3[C@H](C)CC4=C(CCC(=O)C4)[C@H]3CC[C@@]21C (some centres not stated) | 1.07
30 | C=CC(C)(C)c1[nH]c2ccccc2c1C1=C(OC)C(=O)C(c2c(C(C)(C)C=C)[nH]c3ccccc23)=C(OC)C1=O | 1.23
31 | COC(=O)C1O[C@H](OCc2ccccc2)[C@@H](OC(=O)c2ccccc2)[C@@H](OC(=O)c2ccccc2)C1O (some centres not stated) | 1.18
32 | O=c1c(O)cccc2cc(O)c(O)c(O)c12 | 1.11
33 | COCC1O[C@@H](OC)[C@@H](OCc2ccccc2)[C@@H](OCc2ccccc2)C1O (some centres not stated) | 1.18
34 | Cc1c(F)c(F)cc2c(=O)n(N)c(=O)n(C3CC3)c12 | 0.79
35 | CO[C@H]1C[C@H](O[C@H]2[C@H](C)[C@@H](O[C@@H]3O[C@H](C)C[C@H](N(C)C)[C@H]3O)[C@@H](C)C[C@]3(CO3)C(=O)[C@H](C)[C@@H](O)[C@@H](C)[C@@H](C)OC(=O)[C@@H]2C)O[C@@H](C)[C@@H]1O | 1.06
36 | O=C(Nc1ccc(Cl)cc1)Nc1ccc(CO)cc1 | 1.29
37 | CC(CC(=O)N1CCOC1=O)N1C(=S)SC[C@H]1c1ccccc1 (some centres not stated) | 1.08
38 | CC#C[C@]1(O)CCC2C3CCC4=CC(=O)CCC4=C3[C@@H](c3ccc(N(C)C)cc3)C[C@@]21C (some centres not stated) | 1.09
39 | O=C1CC(c2ccc(O)cc2)Oc2ccccc21 (configuration not stated) | 1.01
40 | C/C(=C\CO)CC[C@H](C)CCC[C@H](C)CCCC(C)C | 0.97
41 | O=c1c(O)c(-c2ccc(O)c(O)c2)oc2c(O[C@@H]3O[C@H](CO)[C@H](O)[C@@H](O)[C@H]3O)c(O)cc(O)c12 | 1.06
42 | CC[C@H](CCC(C)[C@H]1CCC2C3CCC4C[C@@H](O)CC[C@]4(C)C3CC[C@@]21C)C(C)C (some centres not stated) | 0.91
43 | CC(=O)OCC1=C[C@]2(O)CC3=C(CC24O[C@@H]4C1=O)[C@@]1(C)CCCC(C)(C)[C@@H]1CC3 (some centres not stated) | 0.93
44 | CC[C@H](C)/C=C/C1=CC2=C(Cl)C(=O)[C@@]3(C)OC(=O)C(C(=O)[C@@H](C)[C@@H](C)O)=C3C2=CO1 | 0.92
45 | C[C@@H]1C[C@@H](O)[C@@H](O)CO1 | 0.91
46 | CC1OC(O[C@H]2/C=C/C=C/C=C/C=C/C=C/C=C/C=C/[C@H](C)[C@@H](O)[C@@H](C)[C@H](C)OC(=O)CC(O)CC(O)CCC(O)C(O)CC(O)C[C@]3(O)C[C@H](O)C(C(=O)O)C(C2)O3)C(O)[C@@H](N)C1O (some centres not stated) | 1.18
47 | C/C=C/[C@@H]1C=C[C@@H]2C[C@H](C)CC[C@H]2[C@]1(C)/C(O)=C1\C(=O)[C@H](CO)N(C)C1=O | 0.99

Row | Compound | normalised cell number
48 | O=C1Cc2cc(O)ccc2O1 | 0.91
49 | CC(C)(O)[C@@H]1CC[C@](C)([C@H]2[C@@H](O)C[C@@]3(C)C4C[C@H](O[C@@H]5O[C@H](CO)[C@@H](O)[C@H](O)[C@H]5O)C5C(C)(C)[C@@H](O[C@@H]6OC[C@@H](O)[C@H](O)[C@H]6O)CC[C@@]56C[C@@]46CC[C@]23C)O1 (some centres not stated) | 0.98
50 | COC(=O)C1O[C@H](OC)[C@@H](OCc2ccccc2)[C@@H](OCc2ccccc2)C1O (some centres not stated) | 1.14
51 | Cc1ccc(S(=O)(=O)O[C@@H]2CCOC2=O)cc1 | 1.41
52 | CC(=O)OC1(C)CC[C@@]23CC1C(C)(C)[C@@H]2CC[C@H]3C (some centres not stated) | 1.16
53 | CC1(C)C2CC(=O)[C@@]3(C)C4=CC(=O)O[C@@H](C(=O)O)[C@]4(C)CCC3[C@@]2(C)[C@@H](O)C[C@H]1O (some centres not stated) | 1.05
54 | OCc1cc(Br)ccc1Cl | 1.07
55 | CC1CCC2(OC1)OC1CC3C4CCC5C[C@@H](O)CCC5(C)C4=CCC3(C)C1[C@@H]2C (some centres not stated) | 1.08
56 | CC(=O)OC[C@@]1(O)C[C@@]23CCC4c5ccoc5CC[C@]4(C)C2CC[C@@H]1C3 (some centres not stated) | 0.89
57 | COC1O[C@@H]2O[C@]3(C)CC[C@H]4[C@H](C)CC[C@@H]([C@H]1C)[C@@]24OO3 (some centres not stated) | 0.82
58 | COC(=O)C[C@H]1C(C)(C)C(=O)[C@@H]2CC3=C(CC[C@]4(C)C3=CC(=O)O[C@H]4c3ccoc3)C1(C)C2=O | 0.96
59 | CN(C)c1cccc2c(S(N)(=O)=O)cccc12 | 1.15
60 | C[C@H]1[C@H](OC(=O)CCC(=O)O)O[C@@H]2O[C@]3(C)CC[C@H]4[C@H](C)CC[C@@H]1[C@@]24OO3 | 0.68
61 | C/C=C\C(=O)O[C@@H]1[C@H](O)[C@@H](O)CO[C@@H]1C | 0.99
62 | COC(=O)C[C@@H]1C2(C)C(=O)[C@@H](CC3=C4CC(O)O[C@@H](c5ccoc5)[C@]4(C)CCC32)[C@H](O)C1(C)C (some centres not stated) | 0.99
63 | CC(C)[C@@H]1CCC(CO)=C[C@@H]1/C=C(\CO)C(=O)O | 1.29
64 | NCC1O[C@@H](OC2C(N)C[C@@H](N)C(O)[C@H]2OC2OC(CO)C(OC3OC(CN)[C@@H](O)C(O)[C@H]3N)C2O)C(N)[C@@H](O)C1O (some centres not stated) | 0.9
65 | C[C@@H]1CC[C@@]23CCC4(C)[C@@](C=CC5[C@@]6(C)CCC(=O)C(C)(C)C6CC[C@]54C)(OC2=O)C3[C@H]1C (some centres not stated) | 0.95
66 | CC(=O)O[C@H]1CC2CCC3C(CC[C@@]4(C)C3C[C@H]([N+]3(C)CCCCC3)[C@@H]4OC(C)=O)[C@@]2(C)C[C@@H]1N1CCCCC1 (some centres not stated) | 1.03
67 | CC(C)CC1OC23SCC(c4ccccc4)N2C(=O)C1C(C)(C)S3 (configuration not stated) | 1.15
